# TDP1 inh: qHTS Assay for Inhibitors of Tyrosyl-DNA Phosphodiesterase (TDP1); Tyrosyl-DNA phosphodiesterase 1 (Homo sapiens), Q9NUW8; recombinant TDP1, AlphaScreen DNA substrate cleavage; Potency, µM (top dose mostly 130 µM), inactives show top-dose activity change, negative = inhibition, actives largely listed as inhibitors; 0.28% of 350,000 active; further: on the % scale 0 is the no-effect control and ±100 the full control effect; nearly all actives have a fitted effect of over 40% in size
#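 Here, a 5' biotin and 3' phosphotyrosine-FITC DNA oligonucleotide reports Tdp1 activity: intact substrate bridges AlphaScreen beads, while cleavage leaves a 3' phosphate and drops signal. All incubations at room temperature.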
# ClpP mod: qHTS Assay for Activators of ClpP | purified B. subtilis ClpP, FRET peptide cleavage, 20 min | 1.9% of 340,000 active | Potency, µM (top dose mostly 57.5 µM), for inactives: at the highest dose activity change, negative = active | ATP-dependent Clp protease proteolytic subunit (Bacillus subtilis (strain 168)), P80244; active means well fitted falling curve with a large enough effect; inconclusive means small, poorly fitted or top-dose-only effect; inactive means no such curve, though single readings can be large or run the other way; further: the source files actives as falling curves though it sought activators and does not explain the sign; nearly all actives have a fitted effect of over 65% in size
# Target sequence (P80244 whole entry, looked up): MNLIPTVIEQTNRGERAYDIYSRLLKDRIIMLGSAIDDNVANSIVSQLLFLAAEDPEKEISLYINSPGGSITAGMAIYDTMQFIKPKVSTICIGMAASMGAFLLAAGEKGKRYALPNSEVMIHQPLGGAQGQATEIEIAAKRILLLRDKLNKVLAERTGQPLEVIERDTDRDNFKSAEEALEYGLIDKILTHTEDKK
#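 ClpP 10 microg/mL final, pH 8 Tris/KCl buffer with BSA, glycerol, Tween-20; compound pinned in; FRET-FV substrate; RT 20 min; Ex320/Em430; ΔFRET vs ADEP 5.8 microM, DMSO, no enzyme.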
# TDP1 cell CPT: qHTS for Inhibitors of human tyrosyl-DNA phosphodiesterase 1 (TDP1): qHTS in cells in presence of CPT; chicken DT40 Tdp1-/-;hTDP1 cells + 20 nM CPT, ATP luminescence, 48 h; Potency, µM (highest dose often 46.2 µM), without a hit: at the top dose activity change, negative = growth inhibition, usual class: inhibitors; 12% of 420,000 active; further: on the % scale 0 is the no-effect control and ±100 the full control effect; nearly all actives have a fitted effect of over 55% in size
#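 Chicken DT40 Tdp1-/- cells stably complemented with human TDP1 were seeded at 400 cells/well in medium containing 20 nM camptothecin, exposed to pin-transferred compounds, and grown at 37 °C for at least 48 hr. Viability was read as ATP luminescence.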
# DT40 TDP1 no CPT: qHTS for Inhibitors of human tyrosyl-DNA phosphodiesterase 1 (TDP1): qHTS in cells in absence of CPT. DT40 Tdp1-/- hTDP1 cells, no CPT, ATP luminescence, 48 h. Potency, µM (titrated, usually from 46.2 µM), for the others: at the highest dose activity change, negative = growth inhibition, actives largely listed as inhibitors. 15% of 420,000 active. AID 686978, 2013; further: on the % scale 0 is the no-effect control and ±100 the full control effect; nearly all actives have a fitted effect of over 55% in size
#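 Compound effects on proliferation are scored in DT40 Tdp1-/-;hTDP1 cells in the absence of CPT. ATP levels (CellTiter-Glo luminescence) are recorded after a ≥48 hr, 37 °C incubation.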
# Active calls of the source: *; ? = inconclusive; . = not tested or not shown; [ ] = remark or other dose. Only some compounds are listed: those with a hit (about 17% of all), similar ones and a draw of the others. Unless noted, the call rests on the fitted dose curve; in most records, active means well fitted curve in the direction sought with a large enough effect; inconclusive means small, poorly fitted or top-dose-only effect, or another doubt; inactive means no such curve, though single readings can be large; an effect the other way counts as inactive or inconclusive. Potency means the concentration at half of the fitted maximal effect.
SMILES,TDP1 inh,ClpP mod,TDP1 cell CPT,DT40 TDP1 no CPT
O=C(NNC(=S)NC(=O)c1cccnc1)c1ccc(Cl)cc1,8.0%,-0.2%,23.1µM*,14.6µM*
Cc1ccc2nc(C3CCCCC3)c(Cc3cccc(Cl)c3)n2c1,.,6.1%,?,?
N#Cc1nc(-c2ccc(COc3ccccc3)o2)oc1NCc1ccccc1,2.6%,20µM*,?,?
O=[N+]([O-])c1ccc2c(c1)-c1ccccc1C2=NO,.,1.8%,18.4µM*,16.4µM*
O=C(N/N=C/c1ccccc1)c1ccc2c(c1)OCO2,.,0.5%,-6.0%,-13.9%
Cc1ccc(N2CC(O)=C(c3nc4ccccc4c(=O)[nH]3)C2=N)cc1C,5.6%,.,?,?
CCC(C)[C@H](N)C(=O)NC[C@H]1CC[C@H](C(=O)N[C@@H](Cc2ccccc2)C(=O)O)CC1 (some centres not stated),.,.,21.0%,-1.8%
CC1CCCCC1NC(=O)COC(=O)c1c2c(nc3ccccc13)/C(=C/c1ccco1)CC2 (configuration not stated),-2.4%,2.2%,16.4µM*,14.6µM*
COc1cccc(C(=O)COc2ccc3c(C)cc(=O)oc3c2)c1,.,?,3.26µM*,2.31µM*
CC1CCc2onc(C(=O)N3CCN(c4ccc(F)cc4)CC3)c2C1 (configuration not stated),0.0%,-3.8%,?,?
Cc1ccccc1Oc1nc2c(C)cccn2c(=O)c1/C=C(\C#N)C(=O)Nc1c(C)n(C)n(-c2ccccc2)c1=O,4.1%,0.5%,20.6µM*,20.6µM*
O=C(C1CCN(S(=O)(=O)c2cccnc2)CC1)N1CCN(c2ccc(Cl)cc2)CC1,.,1.4%,5.17µM*,3.66µM*
COc1ccccc1-c1nnc(-c2ccc(C)cc2)o1,.,.,-10.5%,?
Cc1ccc(Cn2ncc3c(N4CCN(c5ccccc5C)CC4)ncnc32)cc1,2.1%,?,23.1µM*,16.4µM*
O=C(OCC#Cc1c(COC(=O)c2ccccc2)nnn1Cc1ccccc1)c1ccccc1,-1.2%,-5.9%,18.4µM*,?
CCN(C(=O)c1ccc(Cl)cc1[N+](=O)[O-])c1ccccc1C,-5.0%,.,16.4µM*,14.6µM*
CN1CCN(C(=S)c2ccc(-c3cccc([N+](=O)[O-])c3)o2)CC1,8.3%,0.9%,-27.9%,23.1µM*
CCCCNC(=O)CCC(=O)Nc1ccc2nc(N3CCC(C)CC3)cc(C)c2c1,4.6%,4.1%,?,?
CCN1C(=O)N[C@@H](c2ccc(Br)cc2)C(C(=O)OC)=C1C,2.5%,2.1%,?,?
CC(=O)N1CCC[C@@]2(CCN(c3ncccn3)C2)C1,.,.,3.9%,-3.6%
OCCN(CCO)CC(O)COCCC12CC3CC(CC(C3)C1)C2 (configuration not stated),-11.4%,-1.9%,?,20.6µM*
COC(=O)c1sccc1NC(=O)c1cccc(OC)c1,2.2%,-1.3%,?,20.6µM*
N#C/C(=C/c1ccc(N2CCCC2)c([N+](=O)[O-])c1)c1nc2ccccc2[nH]1,3.9%,-0.3%,13µM*,14.6µM*
COc1cccc(-c2nnc(SCC(=O)Nc3ccc4c(c3)OCCO4)n2Cc2ccco2)c1,9.5%,6.0%,?,?
COc1ccc(OC)c(/C=C/C(=O)Nc2ccc3c(c2)CCC3)c1,7.9%,-28.8%,?,?
SMILES,TDP1 inh,ClpP mod,TDP1 cell CPT,DT40 TDP1 no CPT
COc1ccc(NC(=O)c2cccs2)cc1,1.1%,-11.2%,-15.3%,?
Cc1ccnc(NC(=O)c2ccccc2NC(=O)c2ccc(Cl)cc2Cl)c1,1.9%,-1.9%,3.66µM*,1.84µM*
Cc1cc(C)cc(N2CCn3c2nc2c3c(=O)n(Cc3c(F)cccc3Cl)c(=O)n2C)c1,-3.9%,-6.4%,14.4%,3.7%
CCCCNC(=O)CCC(=O)NNc1nc2ccccc2c2nc(C)nn12,9.2%,-1.1%,-23.3%,?
COc1cccc(-c2cc(C(F)(F)F)nc(-n3cncn3)n2)c1,-6.4%,-10.3%,-13.7%,-23.4%
CCCCN1CCN=C1N(C)C,-4.1%,-1.6%,14.7%,0.4%
Cc1ccc2nc(NC(=O)C3CCN(S(=O)(=O)c4cccs4)CC3)sc2c1,4.0%,-4.4%,23.1µM*,16.4µM*
COc1ccccc1Nc1cc(C)nc(Nc2ccccc2OC)n1,0.4%,-10.1%,20.6µM*,23.1µM*
O=[N+]([O-])c1cc([N+](=O)[O-])c(Oc2cccc(Cl)c2Cl)cc1NN1CCCCC1,.,-0.4%,23.1µM*,?
COc1cccc(C(=O)N(c2ccc(C)cc2)C2C=CS(=O)(=O)C2)c1 (configuration not stated),1.2%,1.9%,-7.5%,-6.5%
CN(CC(=O)Nc1ccc(Cl)cc1)CC(=O)Nc1ccc(C(N)=O)cc1,2.5%,1.9%,-16.1%,-18.3%
Cc1ccc(NC(=O)c2cc(-c3cccs3)nc3ccccc23)c(C)c1,.,3.8%,-28.4%,?
CCOC(=O)C1=C(C)N(C[C@@H]2CC[C@@H](Cc3ccc4cc(OC)ccc4c3)O2)C(=O)NC1c1ccccc1 (some centres not stated),0.4%[56.1 µM],-24.8%,20.6µM*,?
O=C(Nc1ccc(Nc2ccccc2)cc1)c1c(F)c(F)c(F)c(F)c1F,.,-3.8%,6.51µM*,6.51µM*
CCOC(=O)c1c(C)[nH]c(C)c1S(=O)(=O)NCC(=O)Nc1ccc(C)cc1C,5.3%,-0.2%,-24.6%,-13.5%
N#CCCn1cc(/C=N/NC(N)=S)c(-c2ccc(-c3ccccc3)cc2)n1,7.5%,-11.7%,?,4.11µM*
COc1ccc(N=C(C)C2=C(O)c3ccccc3C2=O)cc1,5.5%,0.5%,23.1µM*,?
Cc1ccc2c(c1)N(C(=O)c1ccc(F)cc1)C(C)(C)CC2(C)c1ccccc1 (configuration not stated),1.0%[2.28 µM],-0.5%,?,20.6µM*
COc1ccc(CCNC(=O)CCn2c(=O)c3ccccc3n(Cc3ccccc3C)c2=O)cc1OC,8.2%,0.5%,14.6µM*,18.4µM*
CCC(=O)c1cn(CC(=O)Nc2ccccc2Cl)c2ccccc12,.,.,-3.6%,-9.5%
CCOC(=O)c1c(/N=C/C2=C(O)CCCC2=O)sc(C)c1C,0.0%,1.1%,-11.7%,1.4%
O=C(Nc1cc(F)ccc1F)C1CCN(C(=O)c2cnn(-c3ccccc3)c2-n2cccc2)CC1,0.0%,0.6%,?,25.9µM*
C[C@@H]1CN([C@H](C)CO)C(=O)Cc2cc(NC(=O)Cn3cnnn3)ccc2O[C@@H]1CN(C)Cc1ccc(Cl)c(Cl)c1,5.6%,-14.7%,18.4µM*,?
COc1ccc(SC[C@H](Cc2ccccc2)N2CC[C@@H](NC(=O)OCc3ccccc3)CCC2=O)cc1,0.6%,-0.2%,?,16.4µM*
COc1ccc(CNC(=O)Nc2nc(C(N)c3ccccc3)cs2)cc1 (configuration not stated),.,1.3%,?,20.6µM*
COc1ccc(Nc2ncccc2C(=O)Nc2ccccc2)cc1,-5.9%,-2.3%,23.1µM*,29.1µM*

# Source: PubChem BioAssay (National Center for Advancing Translational Sciences (NCATS))
